Records with an inconclusive call do not appear. Active and inactive are the calls of the source. Calls follow the shape of the dose curve; as a rule, active = well fitted curve in the direction sought with a large enough effect; inconclusive = small, poorly fitted or top-dose-only effect, or another doubt; inactive = no such curve, though single readings can be large or run the other way.
These compounds were tested against Microtubule-associated protein tau (Homo sapiens) (UniProt P10636) (assay: Confirmation Concentration-Response Assay for Inhibitors of Tau Fibril Formation, Fluorescence Polarization). Conditions: recombinant tau K18 P301L (four-repeat tau fragment) heparin fibrillization, Alexa594 FP; series mostly up to 57.1 µM; activity change, negative = inhibition: at the top concentration.
Sequence of Microtubule-associated protein tau (Homo sapiens) (P10636 561-689 P618L limits assumed): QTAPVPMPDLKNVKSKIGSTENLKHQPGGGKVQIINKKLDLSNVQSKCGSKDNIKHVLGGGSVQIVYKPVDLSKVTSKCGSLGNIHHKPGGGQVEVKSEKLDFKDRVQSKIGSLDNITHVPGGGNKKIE
Source text: NIH Molecular Libraries Probe Production Network [MLPCN] NIH Chemical Genomics Center [NCGC] MLPCN Grant: X01 MH083262-01 Assay Provider: Carlo Ballatore, University of Pennsylvania NCGC Assay Overview: The microtubule-associated protein tau is an abundant protein in the axons of neurons that stabilizes microtubules. With its ability to modulate microtubule dynamics, tau contributes directly or indirectly, to key structural and regulatory cellular functions. Particularly important is the influence tau exerts on axonal transport, which allows signaling molecules, trophic factors and other essential cellular constituents to travel along the axons. Under pathological conditions, tau becomes sequestered into insoluble aggregates called neurofibrillary tangles. This phenomenon is believed to have pathological consequences by promoting axonal transport deficits that ultimately lead to synaptic dysfunction and neuronal loss. To identify inhibitors of tau aggregation, a heparin-induced tau fibril formation assay was used that employed a recombinantly expressed fragment of tau, K18 (Q242-E372), bearing a P301L mutation (Gustke et al. 1994; Hong et al. 1998). […] Gustke, N., B. Trinczek, et al. (1994). "Domains of tau protein and interactions with microtubules." Biochemistry 33(32): 9511-22. Hong, M., V. Zhukareva, et al. (1998). "Mutation-specific functional impairments in distinct tau isoforms of hereditary FTDP-17." Science 282(5395): 1914-7. Li, W. and V. M. Lee (2006). "Characterization of two VQIXXK motifs for tau fibrillization in vitro." Biochemistry 45(51): 15692-701. von Bergen, M., S. Barghorn, et al. (2001). "Mutations of tau protein in frontotemporal dementia promote aggregation of paired helical filaments by enhancing local beta-structure." J Biol Chem 276(51): 48165-74.
For screening, 2 uL/well human K18 P301L (15 uM unlabeled and 0.24 uM Alexa 594-labeled tau final concentrations) in reagent buffer (100 mM sodium acetate pH 7) was dispensed into black solid 1536-well plates (Grenier) using a solenoid-based dispenser. Following transfer of 23 nL compound or DMSO vehicle by a pin tool, 2 uL/well heparin (20 uM final concentration) in reagent buffer was added and the plate centrifuged 15 s at 1000 RPM. Plates were incubated 6 hr at 37 C and then 1 uL/well ThT (30 uM final concentration) was added. After a 1 hr ambient incubation, the plates were read by an Envision (Perkin Elmer) to monitor Alexa 594 FP (555 nm excitation and 632 nm emission). Keywords: NIH Roadmap, MLPCN, MLI, MLSMR, NCGC, qHTS, tau, tauopathies, Alzheimer's disease, fibril, neurodegeneration, aggregation
With `Cc1ccc(N(C)S(=O)(=O)c2nnc(NC(=O)C3CCCCC3)s2)cc1` the “activity change, negative = inhibition” value was -6% [at 100 µM] (inactive).
With `CC(C)(C)c1ccc(NC(=O)N2CCN(c3ccc([N+](=O)[O-])cn3)CC2)cc1` the “activity change, negative = inhibition” value was -12.9% [at 100 µM] (inactive).
With `COc1c(Cl)cccc1NC(=O)c1c(NC(=O)Cc2ccccc2)sc2c1CCCC2` the “activity change, negative = inhibition” value was 4.04% (inactive).
For `COc1ccc2c(c1)c(CC(=O)N1CCOCC1)c(C)n2C(=O)c1ccc(Cl)cc1`, the “activity change, negative = inhibition” value was -2.9% [at 100 µM] (inactive).
In the case of `O=C(NCc1cccnc1)C1CCN(S(=O)(=O)c2cccs2)CC1`, the “activity change, negative = inhibition” value is reported as -5.75% [at 100 µM] (inactive).
In the case of `CCOC(=O)c1nn(-c2ccc(OC)cc2)c(=O)c2c(NC(=O)Cc3ccccc3)scc12`, the “activity change, negative = inhibition” value is reported as 2.38% (inactive).
In the case of `Cc1ccc(NC(=O)c2c(NC(=O)Cc3ccccc3)sc3c2CCCC3)cc1`, the “activity change, negative = inhibition” value is reported as -10.5% (inactive).
For `O=S(=O)(c1ccc(NC(=S)N/N=C/c2ccc(N3CCOCC3)cc2)cc1)N1CCOCC1`, the “activity change, negative = inhibition” value was -4.1% [at 100 µM] (inactive).
With `O=C(CSc1nc2scc(-c3ccco3)c2c(=O)n1-c1ccccc1)N1CCOCC1` the “activity change, negative = inhibition” value was -7.95% (inactive).
With `COc1cccc(/C=C2/SC(=S)N(CC(=O)Nc3nnc(C)s3)C2=O)c1` the “activity change, negative = inhibition” value was -24.6% (inactive).
`CCOC(=O)c1nn(-c2ccccc2F)c(=O)c2c(N)scc12` was tested, and the “activity change, negative = inhibition” value was -12.8% (inactive).
`Cc1ccc(SCc2cc(=O)n(C)[nH]2)cc1` was tested, and the “activity change, negative = inhibition” value was -3.6% [at 100 µM] (inactive).
With `COc1ccc2oc(-c3ccc(NC(=O)c4ccc(N5CCOCC5)c([N+](=O)[O-])c4)cc3)nc2c1` the “activity change, negative = inhibition” value was -2.5% [at 100 µM] (inactive).
In the case of `Cc1nc2ccccc2oc1=O`, the “activity change, negative = inhibition” value is reported as -4.6% [at 100 µM] (inactive).
In the case of `NC[C@@H](O)c1ccc(O)c(O)c1`, the “activity change, negative = inhibition” value is reported as -5.2% [at 100 µM] (inactive).
For `S=C1Cc2ccccc2N1`, the “activity change, negative = inhibition” value was -9.54% (inactive).
With `CC(C)c1ccc(NS(=O)(=O)c2ccc3[nH]cc(C(=O)NCCc4ccccc4)c(=O)c3c2)cc1` the “activity change, negative = inhibition” value was -17.1% [at 100 µM] (inactive).
`CC(=O)Nc1sc(C)c2cnn(-c3ccccc3)c(=O)c12` was tested, and the “activity change, negative = inhibition” value was -5.35% (inactive).
`COC(=O)c1c(NC(=O)C(C)(C)C)sc2c1C(C(=O)OC)CC2` (stereo not given) was tested, and the “activity change, negative = inhibition” value was -2.5% [at 100 µM] (inactive).
In the case of `O=C(Cc1ccccc1)Nc1sc2c(c1C(=O)Nc1ccc(Cl)cc1)CCCC2`, the “activity change, negative = inhibition” value is reported as 0.795% (inactive).
With `O=C(Nc1cccc(-c2nc3ccccc3o2)c1)c1cc([N+](=O)[O-])ccc1N1CCOCC1` the “activity change, negative = inhibition” value was -3.1% [at 100 µM] (inactive).
With `CCOC(=O)c1c(N)sc2c1CCOC2` the “activity change, negative = inhibition” value was -6.49% (inactive).
For `N#Cc1cccc(NC(=O)c2ccc3c(c2)N(Cc2cccc(Cl)c2)C(=O)c2ccccc2S3(=O)=O)c1`, the “activity change, negative = inhibition” value was -0.9% [at 100 µM] (inactive).
With `CCOC(=O)N1CCN(C(=O)CN2C(=O)/C(=C\c3cccc(OC)c3)SC2=S)CC1` the “activity change, negative = inhibition” value was -18.3% (inactive).
In the case of `CN(c1ccccc1)S(=O)(=O)c1nnc(NC(=O)COc2ccccc2)s1`, the “activity change, negative = inhibition” value is reported as -3.1% [at 100 µM] (inactive).
`COc1ccc2c(c1)c(CC(=O)Nc1ccc(C(C)=O)cc1)c(C)n2C(=O)c1ccc(Cl)cc1` was tested, and the “activity change, negative = inhibition” value was -10.6% [at 100 µM] (inactive).
With `COC(=O)CSc1nc2ccc(NC(=O)CSc3nnnn3Cc3ccccc3)cc2s1` the “activity change, negative = inhibition” value was -9.6% [at 100 µM] (inactive).
For `Nc1ccc(-c2ccc3ccccc3n2)cc1`, the “activity change, negative = inhibition” value was -5.65% [at 100 µM] (inactive).
With `CCOC(=O)c1nn(-c2ccc(C)c(C)c2)c(=O)c2c(N)scc12` the “activity change, negative = inhibition” value was -29.4% (inactive).
For `Cc1ccc(NC(=O)N2CCN(c3ccccn3)CC2)cc1`, the “activity change, negative = inhibition” value was -9.65% [at 100 µM] (inactive).
With `NCCc1ccc(O)c(O)c1` the “activity change, negative = inhibition” value was -3.85% [at 100 µM] (inactive).
In the case of `Cc1cc2c(N)cccc2nn1`, the Potency is reported as 39.8 µM (active).
`O=C(O)CN1C(=O)/C(=C/c2ccc(-c3cccc(Cl)c3)o2)SC1=S` was tested, and the “activity change, negative = inhibition” value was -8.8% [at 100 µM] (inactive).
In the case of `COc1ccc(OC)c(NC(=O)c2c(NCc3cccs3)sc3c2CCCC3)c1`, the “activity change, negative = inhibition” value is reported as 10.3% (inactive).
With `O=C(Nc1ccccc1)Nc1ccccc1` the “activity change, negative = inhibition” value was -2.15% [at 100 µM] (inactive).
For `O=C(Cc1ccccc1)Nc1sc2c(c1C(=O)Nc1ccc(Cl)cc1)CCOC2`, the “activity change, negative = inhibition” value was -15.8% (inactive).
With `O=C(Cc1ccccc1)Nc1sc2c(c1C(=O)Nc1cccc(Cl)c1)CCCC2` the “activity change, negative = inhibition” value was 0.795% (inactive).
`COc1ncc(-c2ccccc2)cc1N` was tested, and the “activity change, negative = inhibition” value was -4.28% (inactive).
`Cn1[nH]c(CSc2ccc(Cl)cc2)cc1=O` was tested, and the “activity change, negative = inhibition” value was -3.05% [at 100 µM] (inactive).
In the case of `CC1CCc2c(sc(NC(=O)Cc3ccccc3)c2C(=O)Nc2ccc(Cl)cc2)C1` (stereo not given), the “activity change, negative = inhibition” value is reported as -21% (inactive).
